Results on 16 compounds are retold here after PubChem BioAssay.

Usually viability stands for a read-out of living cells in per cent, often relative to untreated cells.

Each structure is given as a SMILES string. Activity calls are given as the source filed them.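 Rule for the calls: active = viability at or under a set limit in both replicates, limit being median viability minus 3 SD (cut at about 48% in these data, passing the limit was not always enough); inconclusive = at or under the limit in just one replicate; inactive = at or above the limit in both replicates.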

The nature of this assay: growth inhibitors of H69AR lung tumor, primary screen, human, duplicate replicates (AID 580).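 Note: 100% = mean luminescence of untreated wells and 0% = no signal.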 Particulars: H69AR lung tumor cells viability, ATP luminescence, 72 h; at 10 µM; active compounds read low.
As for `CN(C)c1ccc(NC(=O)Cn2cc3c(n2)CCCC3)cc1`, the viability is 74% (inactive).
With `CCOC(=O)c1cc(NC(=O)SCC(=O)O)c(C)nc1C`, the viability was 88.1% (inactive).
For the compound `Cc1nc2ccccc2c2oc(C(=O)NCC3COc4ccccc4O3)cc12` (stereo unspecified), the viability is 88.4% (inactive).
As for `O=C(CS(=O)(=O)c1cn(Cc2ccc(F)cc2)c2ccccc12)N1CCCCC1`, the viability was 99.9% (inactive).
With `Cc1ccc(C2c3c(oc4ccccc4c3=O)C(=O)N2c2nnc(C(C)C)s2)o1` (stereo unspecified), the viability was 11.2% (active).
Consider `Cc1cc(C)c2c(=O)n(CC(=O)NCCCN3CCN(c4ccccc4F)CC3)sc2n1`, for which the viability was 3.21% (active).
In the case of `COc1ccccc1S(=O)(=O)Cc1ccc(C(=O)NCCN2CCCCCC2)o1`, the viability was 102% (inactive).
On to `COc1ccc(C2C(C(=O)Nc3cccnc3)=C(C)Nc3nc(-c4cccs4)nn32)cc1OC` (stereo unspecified), for which the viability was 87.8% (inactive).
As to `Cc1cc(=O)oc2cc(OCC#N)ccc12`, the viability was 99.4% (inactive).
Take `CC1=C(C(N)=O)C(c2ccccn2)n2nc(SCc3ccccc3)nc2N1` (stereo unspecified): the viability is 93.8% (inactive).
Next, `CCOC(=O)CSC1=C(C#N)C(c2ccc(C)o2)CC(=O)N1` (stereo unspecified): 26.6% (active).
Take `O=C(Nc1nc2c(s1)CCCC2)C1COc2ccccc2O1` (stereo unspecified): the viability was 88.3% (inactive).
In the case of `Cc1ccccc1Cn1nc(C)c(NC(=O)c2noc3c2CCc2ccccc2-3)c1C`, the viability is 98.4% (inactive).
On to `O=C(C1CC1)N1CCc2cc(Br)cc(S(=O)(=O)N3CCOCC3)c21`, for which the viability was 90.6% (inactive).
For the compound `C/C=C/COC(=O)c1[nH]c2c(c1C)C(=O)CC(c1ccco1)C2` (stereo unspecified), the viability is 24.4% (active).
`Cc1ccc2nc(NC(=O)Cn3cc4c(n3)CCCCC4)sc2c1`: the viability was 93% (inactive).
